Screening data: PubChem BioAssay, National Center for Advancing Translational Sciences (NCATS)
Giardia FBPA inh = inhibitors of Giardia lamblia fructose-1,6-bisphosphate aldolase. A8B2U2. purified Giardia FBPA. Potency, µM (series often up to 59.6 µM), for inactives: at the top dose activity, negative = inhibition, usual class: inhibitors. 290,000 compounds, 0.71% hits. AID 2451; further: potency means the concentration at half of the fitted maximal effect; nearly all actives have a fitted effect of over 55% in size
Target sequence (A8B2U2 whole entry, looked up): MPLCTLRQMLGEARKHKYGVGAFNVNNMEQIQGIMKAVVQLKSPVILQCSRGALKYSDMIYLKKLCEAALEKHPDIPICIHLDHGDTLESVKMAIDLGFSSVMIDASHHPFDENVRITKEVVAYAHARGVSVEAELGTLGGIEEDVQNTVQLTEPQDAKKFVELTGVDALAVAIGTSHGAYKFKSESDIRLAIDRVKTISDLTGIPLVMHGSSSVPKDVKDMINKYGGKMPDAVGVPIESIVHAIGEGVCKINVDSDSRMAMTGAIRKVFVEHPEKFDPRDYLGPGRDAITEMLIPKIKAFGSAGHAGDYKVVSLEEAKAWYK
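40 nM FBPA preincubated 10 min at RT with compound (up to 57.5 uM final), then substrate plus GAPDH/TPI/NAD/arsenate coupling and diaphorase/resazurin added. Fluorescence read after 20 min at RT, 525/598 nm.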
HCMV inh = human cytomegalovirus inhibition; HFF cells, HCMV-luciferase reporter, 72 h; hits give low values; activity change, negative = inhibition, % at 57.5 µM; 410,000 compounds, 4.5% hits; AID 1259415; in the data active means activity change below about -60%; inconclusive means no clear call, values can overlap the other calls; inactive means above about -39%
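Steps: HFFs plated, 16 h 37C; compounds added; HCMV-luciferase added to MOI 1 PFU/cell; 72 h 37C; OneGlo reagent, 5 min room temperature; luminescence read, normalized to controls.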
Pf growth 48h = P. falciparum growth inhibition at 48 hours (one generation); P. falciparum luciferase growth in erythrocytes, 48 h; Potency, µM (titrated, usually from 28.7 µM), inactives show top-dose activity change, negative = inhibition, usual class: inhibitors; 310,000 compounds, 5.9% hits; AID 504832; further: potency means the concentration at half of the fitted maximal effect
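Growth was read as firefly luciferase luminescence after a 48 h, 37 C, 5% CO2 exposure of compounds to reporter-bearing P. falciparum cultures (0.1% parasitemia, 2% hematocrit final) in Albumax-supplemented RPMI 1640.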
Sm TGR block = inhibitors of Schistosoma mansoni thioredoxin glutathione reductase. purified TGR, DTNB reduction, TNB absorbance 405 nm. 360,000 compounds, 3% hits. Q962Y6. AID 485364. Potency, µM (titrated, usually from 114 µM), inactives show at the top dose activity change, negative = inhibition, actives largely listed as inhibitors; further: potency means the concentration at half of the fitted maximal effect; nearly all actives have a fitted effect of over 60% in size
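Kinetic colorimetric format: TGR-catalysed, NADPH-driven DTNB reduction monitored via TNB absorbance. Enzyme dispensed at 20 nM; compound exposure 15 min at room temperature before reaction start.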
Pf growth 96h = inhibits malaria parasite growth, 96 h; P. falciparum luciferase reporter growth, 96 h; Potency, µM (titrated, usually from 28.7 µM), for inactives: at the highest dose activity change, negative = inhibition, usual class: inhibitors; 320,000 compounds, 6.9% hits; further: potency means the concentration at half of the fitted maximal effect
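Cell-based qHTS: luciferase-tagged P. falciparum in erythrocytes (2% hematocrit, 0.05% parasitemia final) incubated with compounds for 96 hours, 37 C, 5% CO2; luciferase detection reagent then added and luminescence measured.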
Numbers without * were called inactive; ? = inconclusive; / = no result given. Most compounds without a hit are left out; they make up all but 14% or so of the library. Unless noted, the call rests on the fitted dose curve; in most records, active means well fitted curve in the direction sought with a large enough effect; inconclusive means small, poorly fitted or top-dose-only effect, or another doubt; inactive means no such curve, though single readings can be large; an effect the other way counts as inactive or inconclusive. On the % scale 0 is the no-effect control and ±100 the full control effect.

SMILES | Giardia FBPA inh | HCMV inh | Pf growth 48h | Sm TGR block | Pf growth 96h
CCOc1ccc(C2=CC(=O)C[C@H](c3ccc(OC)cc3)C2)cc1 | / | 30 | -2% | -2% | 24%
O=S(=O)(Nc1ccc(O)c2ncccc12)c1ccccc1F | / | 27 | / | / | /
Cc1ccc(S(=O)(=O)/N=C(\CCl)N2CCOCC2)cc1 | 0% | 22 | 13µM* | 0% | ?
O=S1(=O)N=C(Nc2ccc(O)c(CN3CCCCC3)c2)c2ccccc21 | -1% | -10 | 1.5µM* | 2% | ?
CCCC(c1nnnn1Cc1ccc(OC)cc1)N1CCN(c2ccccc2OC)CC1 (stereo not drawn) | -23% | -4 | 10µM* | -10% | /
COC(=O)N[C@@H](c1cccc(F)c1)C(C(C)=O)C(=O)OC (stereo partly drawn) | 1% | / | / | / | /
CC1(C(=O)Nc2ccc3ccccc3c2)CCC(=O)N1CCc1c[nH]c2ccccc12 (stereo not drawn) | / | 29 | / | / | /
CCCOc1ccc(N2C(=O)CC(N3CC=C(c4ccccc4)CC3)C2=O)cc1 (stereo not drawn) | -1% | -33 | -11% | 28µM* | 14%
O=C(NC(=S)Nc1cccc(Cl)c1)c1cncc(Br)c1 | / | 37 | / | / | /
Nc1ccccc1-[n+]1c(-c2ccccc2)cc(-c2ccccc2)cc1-c1ccccc1 | 8% | ? | 4.7µM* | 5% | 2.1µM*
COc1ccc(Cl)cc1NC(=O)CN(C)CC(=O)Nc1ccccc1-c1ccccc1 | -1% | -39 | ? | 1% | 12µM*
O=C(c1ccccc1)C(O)c1ccccc1 (stereo not drawn) | / | -4 | ? | -25% | 9.5µM*
Cc1c(C(=O)NCc2ccc3c(c2)OCO3)oc2ccc(S(=O)(=O)N3CCCCC3)cc12 | 1% | ? | 10µM* | 9% | ?
COc1cc2c(cc1OC)/C(=C/C(=O)c1ccc(F)cc1)NCC2 | -8% | -25 | ? | -17% | 12µM*
CCc1sc(C(=O)Nc2ncccc2O)cc1C | / | ? | 118% | ? | 123%
Cc1ccc2c(=O)c(C(=O)c3ccc(Cl)cc3)cn(CC(=O)Nc3ccc4c(c3)OCCO4)c2n1 | / | -22 | / | 2% | /
CC(C)(C)CC(C)(C)c1ccc(O)c(CN2CCN(CCC#N)CC2)c1 | -4% | -17 | 1.7µM* | 1% | /
O=C(c1ccccc1)c1ccc(Oc2ccc([N+](=O)[O-])cc2[N+](=O)[O-])cc1 | / | -2 | / | / | /
COc1ccc(C(=O)c2c3ccccc3[n+]([O-])n2Cc2ccc(C(N)=O)cc2)cc1 | / | 2 | ? | -5% | 6.6µM*
Cc1cccn2c(=O)c3cc(C(=O)NCc4ccco4)c(=N)n(C4CCCCC4)c3nc12 | / | / | 9.3µM* | -6% | 20%
COc1ccccc1/C=C/C(=O)NCC(=O)N/N=C/c1ccc(C)o1 | -7% | ? | 11% | ? | -18%
CC(C)CNc1nc2c(c(=O)n(C)c(=O)n2C)n1Cc1cccc(Br)c1 | 7% | -9 | 12µM* | 5% | 19%
CCOC(=O)c1c(CSC(=N)N)n(C)c2cc(Br)c(OC(C)=O)cc12 | -2% | -12 | ? | 3% | -8%
CN=C1S/C(=C\c2cccn2-c2cccc(Br)c2)C(=O)N1C | / | -65* | / | / | /
COc1ccc(-c2oc3c(c2C(=O)OCCCO)C(OCCO)CCC3)cc1 (stereo not drawn) | / | -10 | / | / | /
Cc1nn(Cc2ccccc2)c2c1C(c1ccncc1)C(C#N)=C(N)O2 (stereo not drawn) | -18% | -3 | -17% | ? | ?
